{"source": "paper PMC4336329", "about": "(PLoS ONE, 2015)", "note": "Out of some 310,000 compounds screened, about 14,000 (4.5%) showed an effect of 50% or more. Effects have a minus sign here. Only a selection was taken, and strong results are over-represented in it overall.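 Also: peak tail current of the secondary pulse compared with the same well before compound.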", "data": [{"biological_target": "human ether-à-go-go-related gene (hERG) potassium channel (human, UniProt Q12809)", "sequence (Q12809 whole entry, looked up)": "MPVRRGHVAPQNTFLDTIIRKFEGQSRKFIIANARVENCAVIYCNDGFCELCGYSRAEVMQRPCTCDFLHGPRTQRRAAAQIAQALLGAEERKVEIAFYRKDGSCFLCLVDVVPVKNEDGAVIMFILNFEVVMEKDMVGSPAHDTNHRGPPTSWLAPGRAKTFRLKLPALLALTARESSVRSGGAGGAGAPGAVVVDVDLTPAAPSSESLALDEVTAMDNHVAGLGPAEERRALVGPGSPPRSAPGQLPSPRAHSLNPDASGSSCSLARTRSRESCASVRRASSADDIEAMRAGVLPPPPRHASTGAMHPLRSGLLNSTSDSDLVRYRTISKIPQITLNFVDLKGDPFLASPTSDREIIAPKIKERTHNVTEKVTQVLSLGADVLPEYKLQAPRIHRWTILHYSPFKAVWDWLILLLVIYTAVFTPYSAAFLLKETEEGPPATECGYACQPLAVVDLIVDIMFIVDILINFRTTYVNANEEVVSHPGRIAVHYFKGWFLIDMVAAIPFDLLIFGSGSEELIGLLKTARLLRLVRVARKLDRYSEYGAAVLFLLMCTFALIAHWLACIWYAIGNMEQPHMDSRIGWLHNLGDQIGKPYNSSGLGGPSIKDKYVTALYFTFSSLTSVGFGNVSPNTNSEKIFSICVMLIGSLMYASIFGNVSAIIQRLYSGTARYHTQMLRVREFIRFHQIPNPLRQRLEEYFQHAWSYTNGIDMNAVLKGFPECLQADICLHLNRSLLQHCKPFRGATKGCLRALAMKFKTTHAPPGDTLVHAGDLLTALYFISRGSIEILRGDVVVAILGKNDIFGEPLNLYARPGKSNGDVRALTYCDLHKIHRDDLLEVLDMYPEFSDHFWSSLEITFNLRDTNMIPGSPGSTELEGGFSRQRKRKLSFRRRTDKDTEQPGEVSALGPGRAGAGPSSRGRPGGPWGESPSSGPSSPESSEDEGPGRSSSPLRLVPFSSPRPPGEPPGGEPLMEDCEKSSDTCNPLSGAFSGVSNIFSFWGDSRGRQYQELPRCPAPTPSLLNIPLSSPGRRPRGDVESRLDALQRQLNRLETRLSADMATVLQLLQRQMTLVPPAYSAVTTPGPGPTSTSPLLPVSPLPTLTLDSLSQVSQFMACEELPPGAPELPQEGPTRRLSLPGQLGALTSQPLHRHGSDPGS", "assay": "primary screen, population patch clamp on CHO cells stably expressing hERG; higher = less effect of the substance", "units": {"hERG current change (%, negative = inhibition) at 10uM": "%"}, "values": [{"smiles": "Cc1ccc2nc3c(cc(C(=O)NC4CCS(=O)(=O)C4)n3Cc3ccccc3)c(=O)n2c1", "note": "(stereo not shown)", "hERG current change (%, negative = inhibition) at 10uM": 19.6}, {"smiles": "NC(=O)NC(=O)COC(=O)CNS(=O)(=O)c1ccc(F)c(F)c1F", "hERG current change (%, negative = inhibition) at 10uM": 13.3}, {"smiles": "CC(C)Sc1nc2c(c(=O)[nH]c(=O)n2C)n1Cc1ccc(Cl)cc1", "hERG current change (%, negative = inhibition) at 10uM": -13.3}, {"smiles": "CCN1CCN(CCCNC(=O)c2ccc(NC(=O)C3=CSCCO3)cc2)CC1", "hERG current change (%, negative = inhibition) at 10uM": 19.9}, {"smiles": "CCCN1CCC(=NNC(=O)c2ccc(Br)o2)CC1", "hERG current change (%, negative = inhibition) at 10uM": -7.22}, {"smiles": "Cc1ccc(CNC(=O)CNS(=O)(=O)c2ccc3nc(C)sc3c2)cc1", "hERG current change (%, negative = inhibition) at 10uM": -64.6}, {"smiles": "CCCN1C2=NCCCN2c2ccccc21.Cl", "hERG current change (%, negative = inhibition) at 10uM": -9.58}, {"smiles": "COc1ccc(N2CCN(CCCNC(=O)c3cc4sccc4n3C)CC2)cc1", "hERG current change (%, negative = inhibition) at 10uM": -70.7}, {"smiles": "Cc1ccccc1-c1cc(C(=O)NCC2CC2)nn1CC1CC(c2cccc([N+](=O)[O-])c2)=NO1", "note": "(stereo not shown)", "hERG current change (%, negative = inhibition) at 10uM": -26.6}, {"smiles": "CCc1ccc(-c2csc(NC(=O)c3cccnc3)n2)cc1", "hERG current change (%, negative = inhibition) at 10uM": -3.93}, {"smiles": "CC(C)(C)c1ccc(OCC(=O)Nc2cccc(S(=O)(=O)NC3=NCCCCC3)c2)cc1", "hERG current change (%, negative = inhibition) at 10uM": -18.9}, {"smiles": "Cc1ccc(NC(=O)CSc2ccc3nnc(CCNC(=O)c4ccccc4)n3n2)c(C)c1", "hERG current change (%, negative = inhibition) at 10uM": -18}, {"smiles": "O=C(CCS(=O)(=O)Cc1ccccc1)N1CCN(c2ccccc2)CC1", "hERG current change (%, negative = inhibition) at 10uM": -7.79}, {"smiles": "CCC(CC)N1CCN(CCc2ccccc2)C(CCO)C1", "note": "(stereo not shown)", "hERG current change (%, negative = inhibition) at 10uM": -19}, {"smiles": "CCOC(=O)C1CCN(S(=O)(=O)c2ccc(OC)c(Cl)c2)CC1", "hERG current change (%, negative = inhibition) at 10uM": 9.79}, {"smiles": "O=C(COC(=O)CNC(=O)c1ccc([N+](=O)[O-])o1)Nc1ncc(Cl)cc1Cl", "hERG current change (%, negative = inhibition) at 10uM": -54.9}, {"smiles": "COc1ccccc1-c1noc(CCC(=O)Nc2cc(C(F)(F)F)ccc2Cl)n1", "hERG current change (%, negative = inhibition) at 10uM": -3.68}, {"smiles": "CC(C)NC(=O)CN(Cc1ccc2c(c1)OCO2)C(=O)CCC(=O)Nc1ccccn1", "hERG current change (%, negative = inhibition) at 10uM": 1.7}, {"smiles": "Cc1cc(C)c2oc(=O)cc(CN3CCN(Cc4ccccc4)CC3)c2c1", "hERG current change (%, negative = inhibition) at 10uM": -33.2}, {"smiles": "O=c1[nH]cccc1-c1nc2cc(Cl)ccc2n1Cc1ccccc1", "hERG current change (%, negative = inhibition) at 10uM": -12}, {"smiles": "O=C1NC(=Nc2ccccc2)/C(=C/c2ccco2)S1", "hERG current change (%, negative = inhibition) at 10uM": 12.4}, {"smiles": "Cc1cc(NC(=O)/C=C/c2ccccc2)c(C(C)C)cc1O", "hERG current change (%, negative = inhibition) at 10uM": 10.7}, {"smiles": "CCCCCCSc1nsc(N)n1", "hERG current change (%, negative = inhibition) at 10uM": -10.8}, {"smiles": "O=C(COC(=O)CNC(=O)c1cccs1)Nc1ccc(C(F)(F)F)cc1[N+](=O)[O-]", "hERG current change (%, negative = inhibition) at 10uM": -44}, {"smiles": "O=C(CNCc1ccccc1)Nc1ccc(Oc2ccccc2)cc1", "hERG current change (%, negative = inhibition) at 10uM": -18.7}, {"smiles": "COc1ccc(C)cc1NC(=O)CCN1CCN(c2ccccc2F)CC1.Cl", "hERG current change (%, negative = inhibition) at 10uM": -19.9}, {"smiles": "Cc1nc2ccccc2n1Cc1ccc(Cl)cc1", "hERG current change (%, negative = inhibition) at 10uM": -2.56}, {"smiles": "CCOc1ccc2nc(SCC(=O)c3ccc(O)cc3O)sc2c1", "hERG current change (%, negative = inhibition) at 10uM": 14.5}, {"smiles": "CCC1(C)Cc2c(sc3nnn(CC(=O)Nc4cccc5ccccc45)c(=O)c23)CO1", "note": "(stereo not shown)", "hERG current change (%, negative = inhibition) at 10uM": 3.09}, {"smiles": "COc1ccc(NC(C)=O)cc1NC(C)C(=O)Nc1cc(C(F)(F)F)ccc1N1CCOCC1", "note": "(stereo not shown)", "hERG current change (%, negative = inhibition) at 10uM": -60.1}, {"smiles": "Brc1cccc(OCCCCn2cncn2)c1", "hERG current change (%, negative = inhibition) at 10uM": 11.2}, {"smiles": "O=C(NCc1cccnc1)Nc1ccc2c(c1)OCO2", "hERG current change (%, negative = inhibition) at 10uM": -7.04}, {"smiles": "N#C/C(=C\\c1cccc([N+](=O)[O-])c1)C(=O)NCc1cccnc1", "hERG current change (%, negative = inhibition) at 10uM": -50.8}, {"smiles": "Cc1cc(S(=O)(=O)Nc2ccc(C(=O)N3CCN(C(=O)c4ccco4)CC3)cc2)ccc1F", "hERG current change (%, negative = inhibition) at 10uM": -64.4}, {"smiles": "Cc1noc(C)c1COc1ccccc1C(=O)NC(C)c1ccc(Cl)cc1", "note": "(stereo not shown)", "hERG current change (%, negative = inhibition) at 10uM": -55.8}, {"smiles": "COc1ccc(S(=O)(=O)c2c(O)c3ccc(C(=O)Nc4ccccc4F)cc3[nH]c2=O)cc1", "hERG current change (%, negative = inhibition) at 10uM": -0.579}, {"smiles": "Cc1cccc(-c2nnc(SCC(=O)Nc3nc4c(s3)CCCC4)n2C)c1", "hERG current change (%, negative = inhibition) at 10uM": -37.3}, {"smiles": "Cc1ccccc1OCC(O)CN1CCN(CC(O)COc2ccccc2C)CC1", "note": "(stereo not shown)", "hERG current change (%, negative = inhibition) at 10uM": -81.6}, {"smiles": "O=c1[nH]c(=O)n(CCc2ccc(F)cc2)c(O)c1C=NCCCN1CCOCC1", "hERG current change (%, negative = inhibition) at 10uM": -17.7}, {"smiles": "O=C(NCCCn1ccnc1)c1cc(S(=O)(=O)N2CCOCC2)ccc1F", "hERG current change (%, negative = inhibition) at 10uM": 26.8}, {"smiles": "COc1ccc(N(C(=O)c2cnsn2)C(C(=O)NC2CCCCC2)c2ccncc2)cc1", "note": "(stereo not shown)", "hERG current change (%, negative = inhibition) at 10uM": -26.7}, {"smiles": "CC(C)c1ccc(N(C(=O)c2csnn2)C(C(=O)NC2CCCC2)c2ccncc2)cc1", "note": "(stereo not shown)", "hERG current change (%, negative = inhibition) at 10uM": -57.8}, {"smiles": "CCN1C(=O)C2C(c3ccc(O)c(OC)c3)NC(C)(C(=O)OC)C2C1=O", "note": "(stereo not shown)", "hERG current change (%, negative = inhibition) at 10uM": 12.1}, {"smiles": "Cc1ccc(Nc2cc(C)nc3c(C)cccc23)cc1", "hERG current change (%, negative = inhibition) at 10uM": -53.3}, {"smiles": "CCOC(=O)c1c(-c2ccccc2)oc2cc(CN(C)C)c(O)c(CN(C)C)c12", "hERG current change (%, negative = inhibition) at 10uM": -41.5}, {"smiles": "O=C(Nc1ccc(CN2CCOCC2)cc1)c1ccc(-c2cccc(Cl)c2)o1", "hERG current change (%, negative = inhibition) at 10uM": -52.8}, {"smiles": "CSc1ccccc1NC(=O)CN(C)S(=O)(=O)c1ccc(F)cc1", "hERG current change (%, negative = inhibition) at 10uM": -35.2}, {"smiles": "CSCCC(NC(=O)COc1ccccc1)C(=O)N1CCN(C(C)=O)CC1", "note": "(stereo not shown)", "hERG current change (%, negative = inhibition) at 10uM": -5.67}, {"smiles": "CCc1ccc(N/C(N)=N/c2nc(CSc3ccccn3)cc(=O)[nH]2)cc1", "hERG current change (%, negative = inhibition) at 10uM": 3.29}, {"smiles": "O=C(Nc1ccnn1C1CCN(C(=O)Cc2cccc(Cl)c2)CC1)C1CC1", "hERG current change (%, negative = inhibition) at 10uM": -7.34}, {"smiles": "Cc1ncc2c(c1OC(=O)c1ccccc1)COC(C)(C)OC2", "hERG current change (%, negative = inhibition) at 10uM": -6.46}, {"smiles": "COc1cccc(CCNC(=O)CCc2nnc(-c3ccc4c(c3)OCO4)o2)c1", "hERG current change (%, negative = inhibition) at 10uM": -7.05}]}]}
